# Source: PubChem BioAssay (University of Kansas High Throughput Screening Laboratory)
# mHTT-CaM PPI inh = mutant huntingtin-calmodulin interaction inhibitors – biochemical, AlphaScreen, primary screen | actives 3.6% (n = 190,000) | AID 1671202, 2021 | AlphaScreen His-mHTT/GST-CaM binding, luminescence | inhibition, % at 15 µM;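 note: 0% = both proteins with DMSO and 100% = one protein alone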
# Pf apPOL block = Pf-apPOL inhibitors, biochemical, fluorescence; actives 0.25% (n = 210,000); AID 1794808, 2022; inhibition, % at 10 µM; Recombinant Pf-apPOL, molecular beacon fluorescence, 1.5 h; Plasmodium falciparum apicoplast DNA polymerase (apPOL)
# * = called active by the depositor; . = no result given. In the library only some 3.5% were active in any assay of this set; here they are far more common. Cut-off read from the data, not from the text of the source: active = inhibition above about 50%; inactive = the rest.
SMILES,mHTT-CaM PPI inh,Pf apPOL block
O=C(Cc1csc(NC(=O)c2ccco2)n1)NCc1cccs1,-4,3
COc1ccccc1N1CCN(C(=O)COc2cc(C)c(Br)c(C)c2)CC1,56*,-5
CC(=O)N(C)CC(=O)N1N=C(c2ccc(C)c(C)c2)CC1c1ccc(F)cc1 (stereo not drawn),39,0
O=C1NN(c2ccc(Cl)c(Cl)c2)C(=O)/C1=C/c1ccc(-c2ccc3c(c2)C(=O)OC3)o1,68*,3
CCCc1ccc(S(=O)(=O)NCCC2CCN(C(=O)c3ccc(C)cc3)CC2)cc1,49,-3
COc1ccc(NC(=O)c2c(NC(C)=O)sc3c2CCCC3)c(OC)c1,-1,-2
CC1CC(=Cc2cccnc2)C(=O)C(=Cc2cccnc2)C1 (stereo not drawn),2,-4
Cc1ccc(NS(=O)(=O)c2cn(C)c3ncccc23)cc1,67*,80*
Cc1ccc(C2=NC3(CCNCC3)NC(c3cc(Cl)ccc3O)C2)cc1C (stereo not drawn),10,0
CC(NCC1OCc2ccccc2CO1)c1ccccc1 (stereo not drawn),-4,-7
O=C(Nc1ccc(C2SCCS2)cc1)c1ccccc1F,.,-2
O=C1NN(c2cccc(Br)c2)C(=O)/C1=C/c1ccccc1,19,-1
O=C(CN1CCN(C(=O)NCc2ccc(Cl)cc2)CC1)c1cccs1,12,-9
Cc1ccc(NC(=O)N2CCC(n3c(-c4ccco4)nc4cccnc43)C2)cc1F (stereo not drawn),44,0
CCOc1cc(/C=C2\C(=O)NN(c3ccccc3)C2=O)ccc1OCCOc1cccc(C)c1,10,5
CSc1cccc2sc(N(CCN(C)C)C(=O)c3ccc(N(C)C)cc3)nc12,42,-3
Cc1ccc([C@H]2C[C@H](O)[C@@H](n3cc(COC(=O)c4ccccc4)nn3)CN2Cc2cccs2)cc1,100*,0
CC1=C(C(=O)Nc2ccc(C)c(C)c2)C2(CCCCC2)OC1=O,4,-2
CCCNc1cc(N2CCC(CCC(=O)Nc3cc(C)ccc3OC)CC2)ncn1,59*,-6
Cc1ccc(NS(=O)(=O)c2cccc3c2C(=O)c2ccccc2C3=O)c(C)c1,57*,-5
CCOc1ccccc1NC(=O)c1c(NCc2cccc(OC)c2OC)sc2c1CCC2,32,-17
CC1CC(OCC(O)CN2CCC(CN3C(=O)c4cccc5cccc(c45)C3=O)CC2)CC(C)(C)C1 (stereo not drawn),37,77*
O=C(N=S1CCC2(C1)OCCO2)c1cc(C(F)(F)F)cc(C(F)(F)F)c1 (stereo not drawn),.,75*
CCc1nc(-n2cccc2)sc1C(=O)Nc1ccc(C)cc1F,-8,-3
COc1ccc(NC(=O)N2CC3CC2CC3NC(=O)c2ccccc2)c(OC)c1 (stereo not drawn),4,-1
SMILES,mHTT-CaM PPI inh,Pf apPOL block
Cc1c(C)c2cc3c(-c4ccc(Cl)cc4)coc3cc2oc1=O,-1,91*
COc1cccc(Nc2ncc3c(n2)CCN(Cc2ccc(OC(C)C)cc2)C3)c1,51*,-1
O=C(COc1ccc(F)cc1)N1CCC(CCOc2ccncc2)CC1,6,0
Cc1nnc(NN=C(C(=O)O)C(=O)O)[nH]c1=O,14,.
CCc1onc(C)c1C1CCCN1C(=O)c1cc2nc(C3CC3)cc(C(F)(F)F)n2n1 (stereo not drawn),1,4
O=C(Nc1c(-c2ccccc2)nc2ccccn12)c1cccnc1,-7,-2
Cc1ccc(O)c2nc(/C=C/c3ccccc3N)ccc12,53*,0
O=C(O)CC(C(=O)O)c1c[nH]c2ccccc12 (stereo not drawn),2,-11
O=C(NCCN1CCOCC1)C(=O)Nc1ccc(F)c(Cl)c1,-14,-4
COc1ccccc1C1N(c2ccc(Cl)cc2)C(=O)C2CCCN21 (stereo not drawn),50*,-2
Clc1ccccc1C=Nc1c(-c2ccco2)nc2ccccn12,79*,3
Cc1onc(-c2ccccc2)c1C(=O)NC1CCCC1,-8,-7
Cc1nn(-c2ccccc2)c(N2CCOCC2)c1[N+](=O)[O-],.,-4
Nc1ccc(Cl)c2c1C(=O)c1ccccc1C2=O,59*,3
O=C1NC(c2cccs2)Nc2ccc([N+](=O)[O-])cc21 (stereo not drawn),.,6
CCCCN1C(=O)C(C)(C(=O)Nc2ccc(F)cc2)Oc2cccnc21 (stereo not drawn),-5,-2
O=C(NCC(O)C1CCCCC1)c1ccccc1Br (stereo not drawn),-2,-6
COc1cccc(N2CCN(c3ncc4c(n3)CCN(Cc3cccc(F)c3)C4)CC2)c1,58*,-3
CC1=C/C(=C/c2ccc(-c3ccc([N+](=O)[O-])cc3)o2)C(=O)O1,19,3
CC1=NN(c2ccccc2)C(=O)/C1=C/c1ccc(-c2cccc(C(=O)O)c2)o1,76*,-12
O=C1C(=Cc2cccs2)COCC1=Cc1cccs1,.,7
CCOc1ccccc1C1C(C#N)=C(C)NC2=C1C(=O)CC(c1ccc(Cl)cc1)C2 (stereo not drawn),52*,1
O=C(Cn1c(-c2ccccc2F)nc2ccccc2c1=O)Nc1ccc(F)c(Cl)c1,91*,-1
Cc1ccc2[nH]c(C(=O)NCC3CCCO3)cc2c1 (stereo not drawn),3,-5
O=C(NC1CCCCC1)c1ccc2c(c1)NC(=O)C1CCCCN21 (stereo not drawn),-6,2
SMILES,mHTT-CaM PPI inh,Pf apPOL block
CCNC(=O)C1CC(c2ccc(F)c(C)c2)CN(C(=O)c2ccccc2)C1 (stereo not drawn),93*,-4
CSc1ccc([N+](=O)[O-])cc1C(=O)C=CN(C)C,.,0
O=C(NCc1ccccc1Cl)c1cn2c(n1)CCCC2,-9,-1
Cc1cc(S(=O)(=O)OC(C)c2nc3ccccc3[nH]2)c(Cl)cc1Cl (stereo not drawn),.,-13
O=C(CSc1ccc(-c2cccnc2)nn1)Nc1ccc2c(c1)OCO2,-4,4
CCNc1cc(N2CCCC(CCC(=O)Nc3cc(C)ccc3OC)C2)ncn1 (stereo not drawn),55*,1
CCOc1ccc2c(=O)c(-c3ccccc3Cl)c(C)oc2c1,-15,-8
CCCC(=O)NC(C)c1nc2ccccc2n1Cc1ccccc1F (stereo not drawn),4,-1
Cc1ccccc1CC(=O)Nc1nnc(C2CC(=O)N(c3ccccc3)C2)o1 (stereo not drawn),50*,-3
Cc1cccc2nnc(N3CCC(C(=O)NCc4ccc(C(F)(F)F)cc4)CC3)n12,5,-6
Cc1ccc(-c2cc(-c3ccccc3)nc(NN)n2)cc1,39,-4
Cc1ccc(CNC(=O)N2CCC3(CC2)Nc2ccccc2-n2cccc23)cc1,77*,-3
O=C(c1cccc([N+](=O)[O-])c1)N1CCN(c2cccc(Cl)c2Cl)CC1,74*,-1
CCCNC(=O)c1sc2c(Cl)c(OC)ccc2c1Cl,100*,-2
O=C(NCc1cccnc1-c1ccccc1)c1ccc2c(c1)OCO2,0,-10
